Pf apPOL block – Pf-apPOL DNA polymerase inhibition; inhibition, % at 10 µM; Recombinant Pf-apPOL, molecular beacon fluorescence, 1.5 h; 210,000 compounds, 0.25% hits
mHTT-CaM PPI inh – mHTT-calmodulin interaction abrogation; AlphaScreen His-mHTT/GST-CaM binding, luminescence; inhibition, % at 15 µM; 190,000 compounds, 3.6% hits; AID 1671202
Large screens that a line does not name were inactive. Shown are actives, neighbours in structure and some others; about 3.5% of the full set was active somewhere. Rule as the data show it: active = inhibition above about 50%; inactive = the rest.

Cc1cccc(NCCC(=O)c2cccc([N+](=O)[O-])c2)c1C	none
NC(=O)c1ccc(NC(=O)CCCc2ccccc2)cc1	none
Cc1ccc2nc(NC(=O)CSc3ccc(NC(=O)C4CC4)nn3)sc2c1	none
CC(=O)Oc1ccc2c(c1)Oc1cc(OC(C)=O)ccc1C21OC(=O)c2ccccc21	mHTT-CaM PPI inh 86.8
COc1ccc(S(=O)(=O)Nc2ccc3oc(=O)sc3c2)cc1	none
COc1ccc(C2CC(=O)C3=C(C2)Nc2ccccc2NC3c2ccc(Cl)cc2)cc1OC (stereo unspecified)	none
Fc1ccccc1CN1CCc2nc(N3CCN(c4ncccn4)CC3)ncc2C1	mHTT-CaM PPI inh 100
Nc1nc2n(n1)C(c1cccs1)CC(c1ccc(Cl)c(Cl)c1)N2 (stereo unspecified)	mHTT-CaM PPI inh 84
O=[N+]([O-])c1cccc(S(=O)(=O)C=C(Cl)Cl)c1	mHTT-CaM PPI inh 63 (no result: Pf apPOL block)
CC1(C(=O)O)COC(c2ccc([N+](=O)[O-])cc2)OC1 (stereo unspecified)	none
COCCn1c(C2CCN(C(=O)Cc3cccc(F)c3)C2)nc2cccnc21 (stereo unspecified)	none
O=[N+]([O-])c1ccc2nc(/C=C/c3ccco3)[nH]c2c1	mHTT-CaM PPI inh 59
CCOc1ccc(C(=O)Nc2ccc3oc(-c4ccncc4)nc3c2)cc1[N+](=O)[O-]	none
NS(=O)(=O)c1ccc2[nH]c3c(c2c1)CCCC3	none
Cc1cccc(C(=O)ON=C2CCSCC2)c1	none
COc1ccc2[nH]c3c(c2c1)CC(C)NC3=O (stereo unspecified)	none
c1cn(CCCNc2ncnc3nc[nH]c23)cn1	none
CCC(=O)Oc1ccc(N2C(=O)C3C4C=CC(C4)C3C2=O)cc1 (stereo unspecified)	none
CN(C)c1ccc(C(=O)N2CCCC(c3ccnc(Nc4ccccc4F)n3)C2)cc1 (stereo unspecified)	mHTT-CaM PPI inh 60.2
Cc1cccc(CN2CCCN(c3cccc(NC(=O)C(C)C)c3)C2=O)c1	none
Cn1c(=O)c2c(nc(N3CCCC3)n2C)n(C)c1=O	none (no result: Pf apPOL block)
COc1ccc(C(=O)NCCSC2CCCCC2)cc1	none
Cc1nc2c(C(=O)N3CCOCC3)cnn2c(C)c1Cc1c(F)cccc1Cl	none
O=C(Nc1ccc(N2CCCCC2)cc1)c1ccccc1[N+](=O)[O-]	none
c1ccc(CNCCN2CCNCC2)nc1	mHTT-CaM PPI inh 100
O=C(Nc1nc2c(s1)CN(C(=O)Cc1cccs1)CC2)c1cnccn1	none
COc1ccc(C(=O)N2CCc3c(c(C(=O)NCc4ccccc4)nn3C)C2)c(OC)c1	mHTT-CaM PPI inh 51
O=C(Nc1ccc2nn(-c3ccccc3)nc2c1)c1ccc(Cl)c([N+](=O)[O-])c1	none
C(=C(c1ccccc1)c1ccccc1)N1CCC1	none (no result: mHTT-CaM PPI inh)
O=C(Nc1ccc(S(=O)(=O)Nc2ccc(Br)cc2)cc1)c1ccc([N+](=O)[O-])cc1	none
COc1ccc(-c2nc3cccnc3n2C2CCN(C(=O)c3cccs3)C2)cc1 (stereo unspecified)	none
COc1ccc(CNc2ccc(C)c(C)c2)c(OC)c1	mHTT-CaM PPI inh 58.1
Cn1c2ccc(CC(=O)O)cc2c2cc(CC(=O)O)ccc21	none
COc1cccc(C2C3=C(NCCN=C3c3ccc(Cl)cc3)C(=O)N2c2ccccc2)c1 (stereo unspecified)	none
CCn1cc(CN(C)S(=O)(=O)c2cccc([N+](=O)[O-])c2)cn1	none
Cc1cc(-c2nnc(NC(=O)C(C)(C)Oc3ccc(Cl)cc3)o2)c(C)o1	mHTT-CaM PPI inh 98.4
Cc1ccc(N=C2C(=O)N(CN3CCCCC3)c3ccccc32)cc1C	none
CCc1ccc(-c2csc(Nc3cc(OC)c(Cl)cc3OC)n2)cc1	none
FC(F)(F)c1cccc(Cc2cccc(C(F)(F)F)c2)c1	none (no result: mHTT-CaM PPI inh)
c1cncc(C(N2CCOCC2)N2CCOCC2)c1	none
CN(CC(=O)NCc1ccc(F)cc1)S(=O)(=O)c1ccc2[nH]c3c(c2c1)CCCC3	none
COc1cc(C(=O)Nc2nc(-c3ccc(Cl)cc3)cs2)cc(OC)c1OC	none
O=C1CC(C(=O)N2CCN(Cc3ccccc3)CC2)CN1CCc1c[nH]c2ccc(F)cc12 (stereo unspecified)	mHTT-CaM PPI inh 55
COc1cccc(C(=O)N2CCN=C2SC)c1OC	none
O=C(Nc1ccc(Cl)cc1)c1cc(S(=O)(=O)NC2CCCCCC2)ccc1F	Pf apPOL block 78
Cc1cc(C(=O)Nc2nnc(-c3csc(C)n3)o2)c(C)o1	mHTT-CaM PPI inh 78
O=C(Nc1cccs1)Nc1nnc(SCc2cccnc2)s1	none
CC(=O)c1c(F)c(F)c(Oc2ccc(C)cc2)c(F)c1N1CCOCC1	none
C=CCn1c(SCC(O)CO)nc2c1c(=O)[nH]c(=O)n2C (stereo unspecified)	none
O=C(c1ccccc1)N1CCC(CCNS(=O)(=O)c2ccc(F)cc2F)CC1	mHTT-CaM PPI inh 50
CCOc1ccc(C(=O)N2CCOCC2)cc1	none
OC(CNC1CCCC1)COc1ccc(C23CC4CC(CC(C4)C2)C3)cc1 (stereo unspecified)	none
O=C(/C=C/c1ccccc1)Nc1c2c(nn1-c1ccc(F)cc1)CSC2	mHTT-CaM PPI inh 76.0
O=C(CN1CCOCC1)N1N=C(c2ccccc2Cl)CC1c1ccccc1Cl (stereo unspecified)	mHTT-CaM PPI inh 100
CCn1cc(C(=O)Nc2cc([N+](=O)[O-])ccc2OC)c(=O)c2ccc(C)nc21	none
COc1cc(O)c(C(CCN2CCN(c3ccccc3)CC2)c2ccc(N(C)C)cc2)c(OC)c1 (stereo unspecified)	mHTT-CaM PPI inh 97
COc1ccc(NS(=O)(=O)c2cccc(C(=O)Nc3ccc(C)cc3)c2)cc1	Pf apPOL block 95
CC(=O)c1nnn(-c2cc(Cl)cc(Cl)c2)c1C	none (no result: mHTT-CaM PPI inh)
O=C(NC1CCCC1)c1nn2c(C(F)(F)F)cc(-c3ccco3)nc2c1Br	none
CCOCCCNC(=O)c1c[nH]c2ccc(S(=O)(=O)N3CCc4ccccc43)cc2c1=O	none
O=C(CSc1nc2ccccc2[nH]1)Nc1cc(C(F)(F)F)ccc1Cl	mHTT-CaM PPI inh 50
N#C/C(=C\c1ccccc1/C=C(\C#N)c1ccc2c(c1)OCO2)c1ccc2c(c1)OCO2	mHTT-CaM PPI inh 72.7 (no result: Pf apPOL block)
Cn1nc(C(=O)NCc2ccc(Cl)cc2)c2c1CCN(C(=O)c1ccc(F)cc1)C2	none
O=C1C(=Cc2ccc3c(c2)OCO3)Oc2c1ccc1c2CN(Cc2ccncc2)CO1	none
O=C(Nc1cccc(O)c1)c1nn2c(C(F)(F)F)cc(-c3ccco3)nc2c1Br	mHTT-CaM PPI inh 61
COc1cc(Br)c(Br)cc1N	none (no result: Pf apPOL block)
CC(C)n1cnc2ccc(-c3noc(Cc4c[nH]c5ccccc45)n3)cc21	mHTT-CaM PPI inh 100
Cc1ccc(C)c(-c2cncc(C(=O)NC3CC3)c2)c1	none
COc1cccc(C2CC(c3cc(C)ccc3C)=NN2C(=O)CN2CCOCC2)c1 (stereo unspecified)	none
O=C(O)CCC(C(=O)O)N1C(=O)C(=Cc2ccco2)SC1=S (stereo unspecified)	none
COc1cc(C(CCN2CCCC2)c2c(OC)cc(OC)c3c(-c4ccccc4)cc(=O)oc23)cc(OC)c1OC (stereo unspecified)	mHTT-CaM PPI inh 58
COCOCCn1cc(CN2CCS(=O)(=O)N(Cc3ccc(-c4ccc(Cl)nc4)cc3)C(CC(C)C)C2=O)nn1 (stereo unspecified)	none
COc1ccc2[nH]cc(CCNC(C)=O)c2c1	none (no result: mHTT-CaM PPI inh)
